Source: PubChem (National Center for Advancing Translational Sciences (NCATS))
NS1 inh = blocks influenza NS1 protein function; Potency, µM (series often up to 46.1 µM); hit rate 0.4% among 270,000; AID 2326; calls by dose curve; note: actives are rising curves; nearly all actives have a fitted effect of over 50% in size
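Recovery from NS1-induced slow growth read by OD600 in budding yeast switched to galactose assay medium (pH 6.0, -URA) at 1:100 dilution. Compound 23 nl per well; the matching strain lacking NS1 serves as control.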
Pf growth 48h = inhibits P. falciparum growth in the first generation, 48 h | P. falciparum luciferase growth in erythrocytes, 48 h | Potency, µM (highest dose often 28.7 µM), hits mostly inhibitors | hit rate 5.9% among 310,000 | AID 504832
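Luciferase-expressing parasites in RBCs, 2% Hct / 0.1% parasitemia final; RPMI 1640 + 0.5% Albumax; 37 C, 5% CO2, one generation; luminescence read-out, lower signal = inhibition.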
HCV inh = inhibitors of hepatitis C virus infection; Potency, µM (top dose mostly 41.8 µM), hits mostly inhibitors; hit rate 3.4% among 340,000; Huh7.5.1 HCVcc-Cre infection, luciferase reporter, 44 h
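Seed cells (1,000/well) for 4 h; treat with compound and infect with HCVcc-Cre, moi about 0.5. Incubate 44 h, then detect luciferase activity.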
SARS PLP yeast = SARS-CoV PLP inhibition in yeast | S. cerevisiae expressing SARS-CoV PLpro, growth rescue | Potency, µM (top dose mostly 32.9 µM), usual class: activators | hit rate 0.19% among 330,000 | AID 485353; calls by dose curve; note: nearly all actives have a fitted effect of over 55% in size
AMA1-RON2 inh = disrupts binding of P. falciparum AMA1 to RON2; AlphaScreen AMA1-biotinylated RON2 peptide binding; Potency, µM (doses to about 58.2 µM), actives largely listed as inhibitors; hit rate 0.2% among 360,000; note: nearly all actives have a fitted effect of over 45% in size
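AMA1 (3D7) with his tag at 25 nM final met compounds first, then biotinylated RON2 peptide at 25 nM; detection used donor plus acceptor beads, 10 µg/mL apiece, read by AlphaScreen after 30 min at room temperature.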
Pf growth 96h = P. falciparum growth inhibition at 96 hour, primary screen for plastid delayed-death inhibitors | hit rate 6.9% among 320,000 | P. falciparum luciferase reporter growth, 96 h | Potency, µM (titrated, usually from 28.7 µM), hits mostly inhibitors
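Erythrocytes infected with luciferase-expressing P. falciparum were dispensed at 2% hematocrit and 0.05% parasitemia (final), then incubated with compounds 96 hours at 37 C in 5% CO2. Luminescence after detection reagent addition reported growth.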
A number is an active result; n = inactive; u = inconclusive; x = not tested or not shown; [ ] = dose if it differs, or a comment. An excerpt weighted towards active compounds, which were near 12% of everything screened. Unless noted, calls come from the whole dose curve; as a rule, active = well fitted curve in the direction sought with a large enough effect; inconclusive = small, poorly fitted or top-dose-only effect, or another doubt; inactive = no such curve, though single readings can be large; an effect the other way counts as inactive or inconclusive.

SMILES	NS1 inh	Pf growth 48h	HCV inh	SARS PLP yeast	AMA1-RON2 inh	Pf growth 96h
O=C1N/C(=N/N=C/c2ccco2)SC1Cc1ccccc1 (stereo unspecified)	x	u	n	n	n	n
Cc1cccc(NC(=O)Oc2ccc(Cl)c3cccnc23)c1	x	x	x	x	n	x
CCN(CC)CCN(C(=O)/C=C/c1cccs1)c1nc2ccc(Cl)cc2s1	n	u	u	n	n	u
O=C(COc1ccc2c(-c3ccccc3)cc(=O)oc2c1)Nc1ccc(CN2CCOCC2)cc1	n	n	u	n	n	u
COc1ccc(NC(=O)C2CC2(Cl)Cl)cc1S(=O)(=O)N1CCCCC1 (stereo unspecified)	x	x	x	x	n	x
S=C(Nc1cccc(Cl)c1)Nc1cccc2cnccc12	n	n	u	n	n	4.1µM
Cc1ccccc1-c1noc(CCC(=O)NC2CCCCC2)n1	n	n	n	n	n	10.4µM
O=C(NNC(=O)C12CC3CC(CC(C3)C1)C2)c1ccccn1	n	4.1µM	u	n	n	4.1µM
COc1cc(C(=O)Nc2ccc3nc(N4CCN(C)CC4)cc(C)c3c2)cc(OC)c1OC	n	0.33µM	u	n	n	n
CCn1c(C)nc2cc(-c3nnc(-c4c(-c5ccccc5)noc4C)o3)ccc21	n	9.28µM	u	n	n	n
CCOc1ccc(-c2cccc(NC(=O)c3ccco3)c2)nn1	x	u	n	n	n	10µM
O=[N+]([O-])c1ccc(O)c(CNCc2ccccc2)c1	x	x	n	x	n	x
CCn1c(SCC(=O)N/N=C/c2ccc(C)o2)nnc1-c1ccc(C(C)(C)C)cc1	n	n	u	n	n	u
Cc1ccc(CSc2nnc([C@@H]3CCCN3C(=O)OC(C)(C)C)o2)cc1	n	u	22µM	n	n	u
CO[C@H]1/C=C/O[C@@]2(C)Oc3c(C)c(O)c4c(O)c(c(C=NN5CCN(C)CC5)c(O)c4c3C2=O)NC(=O)/C(C)=C\C=C\[C@H](C)[C@H](O)[C@@H](C)[C@@H](O)[C@@H](C)[C@H](OC(C)=O)[C@@H]1C	x	1.2µM	n	n	n	u
CC(C)c1cc(C(=O)NCCc2ccccc2)no1	x	n	n	n	n	n
CC(Oc1ccccc1)C(=O)Nc1ccc(S(=O)(=O)N2CCN(C)CC2)cc1 (stereo unspecified)	x	u	n	x	n	0.066µM
O=C(COc1ccc(S(=O)(=O)N2CCOCC2)cc1)NC1CCCCC1	x	u	n	n	n	11.7µM
O=C(c1ccc(S(=O)(=O)Cc2cc(F)ccc2F)c([N+](=O)[O-])c1)N1CCCCC1	n	15µM	n	n	n	n
O=C(Nc1ccn(CCCNCc2ccccc2)c(=O)n1)OCc1ccccc1	x	x	0.562µM	x	n	x
Cc1ccccc1NC(=O)CSCc1cc(=O)n2ccsc2n1	n	n	n	n	n	n
CO[C@H]1[C@H](O[C@H]2O[C@@H](C)[C@@H](O[C@@H]3C[C@](C)(O)[C@H](O)[C@H](C)O3)[C@@H](N(C)C)[C@@H]2O)[C@@H](CC=O)C[C@@H](C)[C@@H](O[C@H]2CC[C@H](N(C)C)[C@H](C)O2)/C=C\C=C/C[C@@H](C)OC(=O)C[C@H]1O	x	n	x	x	x	2.03µM
COc1ccc2cc(CN(Cc3cccs3)Cc3nnnn3Cc3ccccc3)c(=O)[nH]c2c1	n	9.28µM	n	n	n	u
Cc1ccc2nc(C(=O)N3CCc4c([nH]c5ccccc45)C3c3ccccn3)cn2c1 (stereo unspecified)	n	n	n	n	n	9.3µM
Cc1ccc(C)c(NC(=S)N2CCN(Cc3ccccc3)CC2)c1	n	n	n	n	n	u
SMILES	NS1 inh	Pf growth 48h	HCV inh	SARS PLP yeast	AMA1-RON2 inh	Pf growth 96h
c1ccc(CNC2CC3CCC2C3)cc1 (stereo unspecified)	x	x	n	x	n	x
Cc1ccc(NC(=O)Nc2cccc(F)c2)nc1	n	n	n	n	n	u
COc1cc(NC(=O)COc2ccccc2[N+](=O)[O-])ccc1NC(=O)c1cccs1	n	n	u	n	n	12µM
CCc1nc(SCC(=O)NNC(=O)c2ccc(OC)cc2)c2ccccc2n1	n	n	n	n	n	u
CN(C)C(=O)COC(=O)c1ccccc1NC(=O)c1ccco1	x	n	n	n	n	n
CC(C)c1ccc2oc(=O)cc(CN3CCCCC3)c2c1	n	7.4µM	n	n	n	u
Cc1cccc(Nc2nc(NCc3ccco3)c3ccccc3n2)c1	n	0.657µM	6.31µM	n	u	u
CCOC(=O)c1oc2ccc(Br)cc2c1COC(=O)C1=COCCO1	x	n	25µM	n	n	n
C[C@H](NC(=O)c1nc[nH]c1C(=O)NC(c1ccccc1)c1ccccc1)C(=O)OCc1ccccc1	n	10.4µM	n	n	n	u
CSCCC(NC(=O)c1ccco1)C(=O)Nc1ccc(C)c(S(=O)(=O)N2CCOCC2)c1 (stereo unspecified)	x	u	n	n	n	n
O=C(CCc1nnc(CCCc2ccccc2)o1)NCCc1ccco1	n	n	n	n	n	9.3µM
Cc1ccc(OCC(=O)c2cc(C)n(C3CC3)c2C)c([N+](=O)[O-])n1	n	n	n	u	n	u
CC1CCCC(NC(=O)CSc2n[nH]c(=O)n2Cc2ccccc2)C1C (stereo unspecified)	x	x	n	n	n	x
COC(=O)c1cc(S(=O)(=O)C(C)C)c(S(C)=O)s1 (stereo unspecified)	n	u	n	n	n	u
COc1c(N2CCNC(C)C2)c(F)cc2c(=O)c(C(=O)O)cn(C3CC3)c12 (stereo unspecified)	n	u	x	x	x	5.4µM
Cc1ccc(S(=O)(=O)N2CCN(C(=O)COC(=O)CNC(=O)c3ccccc3F)CC2)c(C)c1	x	x	n	x	n	x
CCOc1ccc(Cc2nnc(SCC(=O)c3ccc(OC)cc3)o2)cc1	n	n	8.9µM	n	n	12µM
c1ccc2c(c1)Cn1c-2nc2ccccc21	n	n	u	n	n	n
COCC(C)n1c(SC(C)C(=O)NC2CCCCC2C)nc2ccccc2c1=O (stereo unspecified)	n	u	n	n	n	u
Cc1ccc(-n2[nH]c(C)c(C=Nc3cc(C)ccn3)c2=O)cc1	n	n	n	n	n	7.4µM
CCc1cc2c(=O)c(-c3nc4ccccc4n3C)coc2c(CN2CCCCC2)c1O	n	n	n	n	n	2.9µM
O=C1NC2(CCCCC2)C(=O)N1/N=C/c1ccccc1Br	n	3.3µM	n	n	n	n
COc1ccc(/C=N/Nc2nc(Nc3ccccc3)nc(N3CCCCC3)n2)cc1OC	n	u	u	n	n	u
Cc1nnc(SCc2ccc([N+](=O)[O-])cc2)o1	n	n	n	n	n	n
CCOC(=O)c1cc(-c2ccncc2)nc2c1c(C)nn2-c1ccccn1	n	5.9µM	7.9µM	n	n	13µM
COc1ccc(OC)c(-n2c(SCC(=O)NCc3ccco3)nnc2-c2c[nH]c3ccccc23)c1	n	x	n	n	n	2.62µM
